Assay results published in PubChem BioAssay AID2384 (Southern Research Specialized Biocontainment Screening …, 2010).
The whole screen tested about 2,300 compounds, of which about 1,100 (48%) were called active. The rule behind the calls is not given here. The set was probably picked from earlier hits. The list shows a part of the results. Results with a measured potency or affinity are listed apart.

Experiment: S. typhi counter-screen signal inhibition – fluorescence, 4 h, counter-screen for PhoP regulon inhibitor project, dose response (AID 2384)
Details: S. typhi GFP reporter counter-screen; series mostly up to 150 µM

| SMILES | inhibition |
| --- | --- |
| O=C(Cn1nc(Cc2ccncc2)c2ccccc2c1=O)Nc1cccnc1Cl | inactive |
| CCCN(C(=O)CSc1nc2ccccc2n1CC)C1CCS(=O)(=O)C1 (configuration not stated) | inactive |
| O=C(Nc1ccc2c(c1)OCCO2)C1CCCN1C(=O)Nc1ccc(F)cc1 (configuration not stated) | inactive |
| Clc1ccc(Cn2cccc2C2=NCCO2)cc1 | inactive |
| c1cnc2nc(-c3ccc4c(c3)OCO4)cn2c1 | inactive |
| COc1ccc(-c2nnc(SC(C)C(=O)Nc3nccs3)n2Cc2ccccc2)cc1OC (configuration not stated) | inactive |
| CN(C)C(=O)CSc1nnc(Cc2ccc([N+](=O)[O-])cc2)o1 | inactive |
| COc1ccc(N(CC(=O)N2c3ccccc3CC2C)S(=O)(=O)c2c(C)noc2C)cc1 (configuration not stated) | inactive |
| Cc1ccc(/C=N/NC(=O)Cc2cccn2C)cc1 | inactive |
| O=C(N/N=C/c1ccc(O)cc1O)C(=O)N/N=C/c1ccc(O)cc1O | inactive |
| Cc1cc(Cl)ccc1OCC(=O)N/N=C/c1ccncc1 | inactive |
| Cc1oc(/N=C/c2ccc(O)cc2O)c(C#N)c1C | inactive |
| CCOC(=O)c1[nH]c2ccc(Cl)cc2c1NC(=O)c1nonc1C | inactive |
| O=C(N/N=C/c1ccc(N2CCOCC2)cc1)c1ccc(O)cc1 | inactive |
| CN(CC(=O)Nc1ccc(F)c(F)c1F)c1cnccn1 | inactive |
| C[C@@H](NC(=O)[C@@H]1Cc2ccccc2CN1)C(=O)NCC1CCCO1 (some centres not stated) | inactive |
| CCCOc1ccc(C2C(C(=O)c3ccc(C)o3)=C(O)C(=O)N2CCCn2ccnc2)cc1 (configuration not stated) | inactive |
| C=CCNc1nc(-c2ccccc2)nc(-n2ccnc2)n1 | inactive |
| c1ccc2c(c1)CCN(c1nc3ccccc3n3cnnc13)C2 | inactive |
| CC1(NC(=O)NCCCCCCNC(=O)NC2(C)CCS(=O)(=O)C2)CCS(=O)(=O)C1 (configuration not stated) | inactive |
| O=c1c2ccccc2[nH]c2ccc(F)cc12 | inactive |
| O=c1[nH]n(-c2ccccc2)c(=O)c2ccccc12 | inactive |
| COc1ccc(N=Cc2c(O)n(CC3CCCO3)c(=O)[nH]c2=O)cc1 (configuration not stated) | inactive |

| SMILES | inhibition |
| --- | --- |
| Cc1cccc(N2CCN(C(=O)C3CCN(c4nnc(-n5cccc5)s4)CC3)CC2C)c1 (configuration not stated) | inactive |
| Cc1nn(C)c(C)c1NC(=O)c1ccc(S(=O)(=O)N(C)C)cc1 | inactive |
| COc1ccccc1Nc1cc(C(=O)NCc2cccnc2)c2ccccc2n1 | inactive |
| CC(C)(C)Nc1c2ccccc2nc2ccccc12 | inactive |
| Cc1cc(-c2nc3ccccc3o2)c2ccccc2n1 | inactive |
| CC(=O)c1sc2nc(=O)c(C)nn2c1C | inactive |
| CCOC(=O)C(CC)Sc1ccc2nnc(-c3cccnc3)n2n1 (configuration not stated) | inactive |
| COC(=O)c1cc2oc(C)cc2n1CC(=O)Nc1ccc(C)c(C)c1 | inactive |
| CCn1c(-c2cccc(Br)c2)n[nH]c1=S | inactive |
| Cc1onc(-c2ccccc2Cl)c1C(=O)NNC(=O)C1CCN(Cc2ccccc2)CC1 | inactive |
| CCCNC(=O)C1CCN(c2ccc(S(=O)(=O)N3CCOCC3)cc2Cl)CC1 | inactive |
| COC(=O)CNC(=O)c1ccc(=O)oc1 | inactive |
| COc1ccc(Cl)cc1N(C)C(=O)CCNC(=O)Cn1cnc2ccccc2c1=O | inactive |
| O=C(NCC1CC1)Nc1cccs1 | inactive |
| Oc1ccc(-c2nc3ncccn3c2Nc2ccc3c(c2)OCCO3)cc1 | inactive |
| COc1ccccc1NC(=O)Cn1cnc2c(nnn2-c2ccc(C)cc2)c1=O | inactive |
| COc1ccccc1NC(=O)CN1CCN(c2ccccc2)CC1 | inactive |
| CCN(CC)CCN(C(=O)c1cccc([N+](=O)[O-])c1)c1nc2ccc(OC)cc2s1 | inactive |
| COc1ccc2nc(NC(=O)Nc3ccccc3)sc2c1 | inactive |
| O=C(N/N=C/c1ccc(-c2ccc(Br)cc2)o1)c1ccc2c(c1)OCO2 | inactive |
| Cc1nc(C)c(-c2ccc(SCc3ccccc3C)nn2)s1 | inactive |
| CCCC(=NCc1ccccc1)C1=C(O)C(C(=O)OC)C(C)(C)CC1=O (configuration not stated) | inactive |
| Cc1noc(C)c1CCC(=O)N1CCCC(CCC(=O)NCc2ccc(F)c(F)c2)C1 (configuration not stated) | inactive |

| SMILES | inhibition |
| --- | --- |
| CC(C)CNC(CC(=O)O)c1ccccc1 (configuration not stated) | inactive |
| CCc1c(C)n([O-])c2c([n+]1=O)CCCCC2 | inactive |
| COCc1cc(=O)n2[nH]c(C)nc2n1 | inactive |
| O=C(CN1C2=NCCN2c2ccccc21)c1ccco1 | inactive |
| O=C(CC1(O)C(=O)Nc2ccc(Br)cc21)c1ccc2c(c1)OCO2 (configuration not stated) | inactive |
| COc1ccc(NS(=O)(=O)c2cc(NC(=O)c3ccc(C)s3)ccc2N2CCOCC2)cc1 | inactive |
| CCOc1ccc(-c2c[n+]3c(n2-c2ccccc2)CCCCC3)cc1 | inactive |
| COc1ccc(C2C(C#N)=C(N)Oc3n[nH]c(C)c32)cc1CSc1ccccn1 (configuration not stated) | inactive |
| CC(C)c1ccc2oc(=O)cc(CN3CCN(c4ccc(F)cc4)CC3)c2c1 | inactive |
| CCCCc1cc(=O)oc2cc(C)c(CN3CCCC3)c(O)c12 | inactive |
| CCN(CC)CCOC(=O)c1ccc(N/C=C(/C#N)c2nc(-c3ccc(OC)c(OC)c3)cs2)cc1 | inactive |
| O=C(CSC1=NCCS1)Nc1nc2c(s1)CCCC2 | inactive |
| O=C(CSc1cccc2cccnc12)Nc1ccc(S(=O)(=O)N2CCOCC2)cc1 | inactive |
| CC(=O)c1c(C)nc(-c2cccc([N+](=O)[O-])c2)n1O | inactive |
| CC(=O)Nc1cc(-c2ccc(Cl)cc2)[nH]n1 | inactive |
| Cc1ccc(C(=O)NCC(=O)NCCc2ccc(S(N)(=O)=O)cc2)s1 | inactive |
| N#Cc1nc(COc2ccc(Br)cc2)oc1NCCCn1ccnc1 | inactive |
| O=C1CCCN1c1ccc(CNS(=O)(=O)c2ccc(F)cc2)cc1 | inactive |
| COc1ccccc1C(=O)Nc1nnc(-c2ccc(Cl)cc2)o1 | inactive |
| COc1cccc(-c2nc(CS(=O)CC(=O)NCCCOC(C)C)c(C)o2)c1 (configuration not stated) | inactive |
| COc1ccc(S(=O)(=O)NCCSCc2ccco2)cc1Cl | inactive |
| Cn1c(N/N=C/c2c[nH]c3ccccc23)nc2ccccc21 | inactive |
| O=C(N/N=C\c1c[nH]c2ccccc12)c1ccc(O)cc1 | inactive |

| SMILES | inhibition |
| --- | --- |
| COc1cc(C(=O)N/N=C/c2coc3ccccc3c2=O)cc(OC)c1OC | inactive |
| O=C1CC(=O)CC(c2ccco2)C1 | inactive |
| FC(F)Oc1ccc(NC(=S)NCc2nc3ccccc3[nH]2)cc1 | inactive |
| Cc1nn(-c2ccccc2)c(C)c1/C=N/n1c(-c2ccc(C(C)(C)C)cc2)n[nH]c1=S | inactive |
| O=C1CCCN1CCC1CCN(C2CC(=O)N(c3ccc(Cl)cc3)C2=O)CC1 (configuration not stated) | inactive |
| COc1ccc(C(=O)Oc2ccc(/C=N/O)cc2)cc1 | inactive |
| COc1ccc(-c2cc(=NCC(=O)O)c3ccccc3o2)cc1 | inactive |
| CCCC1=C(C(=O)OCC)C(c2ccc(O)cc2)n2ncnc2N1 (configuration not stated) | inactive |
| Cc1cc2ccccc2c(=O)n1CC(=O)NCCC1=CCCCC1 | inactive |
| Cc1ccccc1C(=O)c1cccn1CC(=O)NCCC1=CCCCC1 | inactive |
| Cc1nc(C)c(-c2ccc(SCc3ccccc3F)nn2)s1 | inactive |
| O=C(O)c1cn(-c2ccc(F)cc2)c2cc(Cl)c(F)cc2c1=O | inactive |
| COC(=O)C(O)(c1c(C)[nH]n(-c2ccccc2)c1=O)C(F)(F)F (configuration not stated) | inactive |
| CN(C)C(=O)COC(=O)/C=C/c1ccccc1[N+](=O)[O-] | inactive |
| O=c1cc(-c2ccccc2)nc(N2CCN(Cc3ccccc3)CC2)[nH]1 | inactive |
| COc1ccccc1Oc1coc2c(CN3CCN(C)CC3)c(O)ccc2c1=O | inactive |
| CCCC(c1nnnn1Cc1ccc(OC)cc1)N1CCN(c2ccccc2OC)CC1 (configuration not stated) | inactive |
| Cc1nc2scc(C)n2c(=O)c1S(=O)(=O)N1CCN(c2cccc(C(F)(F)F)c2)CC1 | inactive |
| CCCCCN1C(=O)/C(=C/c2c(N3CCc4ccccc4C3)nc3ccccn3c2=O)SC1=S | inactive |
| Cc1ccc(-n2ncc3c(=O)[nH]cnc32)c(C)c1 | inactive |
| CCCCN(CCCC)CCNC(=O)CSCc1ccc(C)cc1 | inactive |
| COc1ccc(N2C(=O)CC(N3CC=C(c4ccccc4)CC3)C2=O)cc1 (configuration not stated) | inactive |
| Brc1ccc2c(c1)CN1CCCC1=N2 | inactive |

| SMILES | inhibition |
| --- | --- |
| CC(C)[C@@H](C(=O)NC1CCCC1)N1C(=O)N2CCc3c([nH]c4ccccc34)[C@@]2(C)C1=O | inactive |
| O=C(N/N=C/c1ccc(F)c(F)c1)c1cc2c(s1)-c1ccccc1CC2 | inactive |
| COc1ccc(Cl)cc1NC(=O)c1cc(-c2ccccc2)on1 | inactive |
| COc1cc(CNc2ccc(N3CCN(C(C)=O)CC3)cc2)ccc1OCc1ccccc1 | inactive |
| COc1cccc(CNC23CC4CC(CC(C4)C2)C3)c1OCc1ccccc1 | inactive |
| O=c1c2ccccc2nc(-c2ccoc2)n1CCc1ccccc1 | inactive |
| CCc1nc(SCC(=O)NCCc2ccccc2)c2c(=O)n(C)c(=O)n(C)c2n1 | inactive |
| Cn1c(=O)c2c(nc(Br)n2CCSc2nc3ccccc3o2)n(C)c1=O | inactive |
| CC1(C)CC(CCNC(=O)c2ccc(-n3cnnn3)cc2)CC(C)(C)N1 | inactive |
| COc1ccc(C(=O)Nc2cc3c(cc2OC)CCCC3)cc1Br | inactive |
| Nn1cnnc1SCC(=O)Nc1ccc(C2CCCCC2)cc1 | inactive |
| c1ccc(-c2nc(NC3CC3)nc(-n3ccnc3)n2)cc1 | inactive |
| O=C(Nc1ccc2c(c1)nc1n2CCN(Cc2ccccc2)C1)c1cccs1 | inactive |
| Cc1ccccc1Oc1ccc(Oc2ccccc2C)nn1 | inactive |
| CC1CCN(C(=O)C2CCCN(S(C)(=O)=O)C2)CC1 (configuration not stated) | inactive |
| C[N+]1(C)C2CCC1CC(OC(=O)c1ccccc1)C2 (configuration not stated) | inactive |
| CCN(CC)C(=O)C1CCN(Cc2ccc(Br)cc2)CC1 | inactive |
| CN(C)C=NC(=O)c1cc(C(=O)c2ccc(Cl)cc2Cl)c[nH]1 | inactive |
| COc1ccc(N2C3=C(CC4=C2CC(C)(C)CC4=O)C(=O)CC(C)(C)C3)cc1 | inactive |
| COc1ccc(Cl)cc1NC(=O)CN(C)CC(=O)Nc1ccccc1C(F)(F)F | inactive |
